# Measured values: PubChem BioAssay (NCI)
# Values joined by “and” are separate entries in the source; they are usually repeats but may differ in a detail not shown here. Equal values may be shown once. About 83,000 compounds went through this panel and 20% of them were active in at least one assay; those are over-represented in the sample as a whole.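 Note: values are percent growth. 100 is the growth of untreated cells, values between 100 and 0 indicate rising inhibition; between -100 and 0 indicates cell death.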 Active and inactive are the calls of the source. Rule for the calls: active = growth percent below 10; inactive = the rest.
# Columns and labels:
# Test in all cases: NCI-60 one-dose screen, 48 h (100 = growth as untreated, 0 = no growth, -100 = all killed)
# Conditions in all cases: 10 µM
# [1] = tested on: SK-MEL-2 melanoma
# [2] = tested on: EKVX NSCLC
# [3] = tested on: SN12C renal
# [4] = tested on: UO-31 renal
# [5] = tested on: TK-10 renal
# [6] = tested on: ACHN renal
# [7] = tested on: CAKI-1 renal
# [8] = tested on: A498 renal
# [9] = tested on: CCRF-CEM leukemia
# [10] = tested on: MOLT-4 leukemia
Structure (SMILES),growth [1],growth [2],growth [3],growth [4],growth [5],growth [6],growth [7],growth [8],growth [9],growth [10]
Clc1cc(Cl)c(Cl)nn1,99.9% (inactive),115% (inactive),98% (inactive),106% (inactive),146% (inactive),113% (inactive),109% (inactive),109% (inactive),88.7% (inactive),
O=C(O)COc1ccc(OCC(=O)O)cc1,64.9% (inactive),51.8% (inactive),2.58% (active),50.5% (inactive),20.6% (inactive),30.1% (inactive),90.7% (inactive),-14.2% (active),2.46% (active),9.12% (active)
COC1OCC(O)C(O)C1O (centres undefined),114% (inactive),99.1% (inactive),103% (inactive),86.2% (inactive),92.9% (inactive),111% (inactive),89.7% (inactive),84.5% (inactive),107% (inactive),101% (inactive)
NNc1ccc2ccccc2c1,101% (inactive) and 108% (inactive),76.7% (inactive) and 93% (inactive),94.7% (inactive) and 102% (inactive),52.5% (inactive) and 68.7% (inactive),109% (inactive) and 120% (inactive),81.6% (inactive) and 98.7% (inactive),84.6% (inactive) and 95.5% (inactive),88.5% (inactive),84.1% (inactive) and 114% (inactive),94.3% (inactive) and 109% (inactive)
CC(=O)Nc1cc(C)ccc1C,101% (inactive),99.9% (inactive),101% (inactive),88.1% (inactive),96.2% (inactive),106% (inactive),98.6% (inactive),83.8% (inactive),128% (inactive),110% (inactive)
COC(=O)C1C(O)C(C)C(O)C(C)C=C(C)C2=C3C(=C(C)C(=O)c4c(O)c(c(C)c(OC(C)=O)c43)NC(=O)C(C)=C/C=C\C(C)C(O)C(C)C1O)OCO2 (centres undefined),26.5% (inactive),119% (inactive),99.8% (inactive),89.3% (inactive),118% (inactive),104% (inactive),133% (inactive),123% (inactive),103% (inactive),153% (inactive)
O=C(Nc1ccc(C(=O)O)c(O)c1)c1ccccc1,113% (inactive) and 97.3% (inactive),98.9% (inactive) and 93.7% (inactive),95.2% (inactive) and 101% (inactive),81.3% (inactive) and 88.6% (inactive),106% (inactive) and 94.5% (inactive),96% (inactive) and 96.3% (inactive),102% (inactive) and 85.8% (inactive),121% (inactive) and 139% (inactive),130% (inactive) and 124% (inactive),109% (inactive) and 119% (inactive)
CCCCCCCCCCSC(=N)N,61.9% (inactive),92.1% (inactive),60.9% (inactive),53.4% (inactive),60% (inactive),50.1% (inactive),46.4% (inactive),95.1% (inactive),51.3% (inactive),15.2% (inactive)
Nc1c2ccccc2nc2ccccc12,-33.8% (active) and 33.6% (inactive) and 51.8% (inactive),-24.1% (active) and 43.9% (inactive) and 57.3% (inactive),12% (inactive) and 33.2% (inactive) and 33.5% (inactive),12.8% (inactive) and 11.1% (inactive) and 14.2% (inactive),-13.4% (active) and 48.2% (inactive),16.9% (inactive) and 25.5% (inactive),-37.7% (active) and 19.8% (inactive) and 21.5% (inactive),-0.261% (active) and 37.5% (inactive) and 18.3% (inactive),35.3% (inactive) and 20.5% (inactive) and 50.7% (inactive),8.47% (active) and 10.2% (inactive) and 12.6% (inactive)
O=[N+]([O-])C1=C(c2ccccc2)SC=C(c2ccccc2)S1,88.3% (inactive),92.3% (inactive),73.7% (inactive),71.6% (inactive),104% (inactive),83.5% (inactive),85.5% (inactive),84% (inactive),14.8% (inactive),26.4% (inactive)
Nc1nc(=S)c2ncn(C3OC(CO)C(O)C3O)c2[nH]1 (centres undefined),93% (inactive) and 15.6% (inactive),110% (inactive) and 23.3% (inactive),107% (inactive) and 26% (inactive),95.4% (inactive) and 19.8% (inactive),120% (inactive) and -8.09% (active),112% (inactive) and 17.2% (inactive),113% (inactive) and -8.94% (active),125% (inactive) and 29.6% (inactive),96.4% (inactive) and 24.2% (inactive),100% (inactive) and 13.4% (inactive)
